This is a sample that favours compounds with a hit; in the whole collection about 13% have one here.
MARV entry inh: blocks Marburg virus binding to or entry into cells. AID 540276. Marburg virus pseudotyped entry inhibition, cell reporter. Potency, µM (doses to about 37.8 µM), without a hit: at the highest dose activity change, negative = inhibition, usual class: inhibitors. 300,000 tested, 1.8% active; calls by dose curve; tested in HEK293 cells; also: potency is read from the fitted curve at half-maximal effect; % is scaled to controls: 0 for no effect and ±100 for the full control effect
HCV inhibitor: inhibitors of hepatitis C virus infection. Huh7.5.1 HCVcc-Cre infection, luciferase reporter, 44 h. Potency, µM (series often up to 41.8 µM), for the others: at the highest dose activity change, negative = inhibition, most hits filed as inhibitors. 340,000 tested, 3.4% active. AID 651820; active = well fitted inhibition curve with a large enough effect; inconclusive = small, poorly fitted or top-dose-only effect, or another doubt; inactive = no such curve, though single readings can be large or run the other way; also: potency is read from the fitted curve at half-maximal effect; % is scaled to controls: 0 for no effect and ±100 for the full control effect
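Reporter virus HCVcc-Cre (~0.5 moi) infects cells exposed to compound; seeding density 1,000 cells/well with 4 h settling beforehand. Luminescence, 15 sec read, taken 44 h post-infection following a 15 min RT substrate incubation.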
Shiga inhibitor: blocks Shiga toxin action in Vero cells; Vero cells, Shiga toxin protein synthesis inhibition reporter; inhibition, % at 38.7 µM; 290,000 tested, 9.2% active; in the data active = inhibition mostly above about 28%, no sharp cut-off; inactive = mostly below about 43%; also: 0% is about no effect
CHX counter: affects cycloheximide protein synthesis inhibition readout, counter-screen; cell reporter, cycloheximide protein synthesis inhibition counterscreen; max response, %; 300,000 tested, 12% active; AID 2314; in the data active = max response mostly above about 13%, no sharp cut-off; inactive = mostly below about 14%; also: read at 38.3 µM for the half of the compounds with a filed dose; 0% is about no effect
LASV entry inh: blocks Lassa virus binding to or entry into cells | Lassa virus pseudotype entry inhibition, cell reporter | Potency, µM (highest dose often 37.9 µM), without a hit: at the top dose activity change, negative = inhibition, usual class: inhibitors | 300,000 tested, 1.2% active | AID 540256; calls by dose curve; tested in HEK293 cells; also: potency is read from the fitted curve at half-maximal effect; % is scaled to controls: 0 for no effect and ±100 for the full control effect; nearly all actives have a fitted effect of over 50% in size
FMDV inh: foot and mouth disease virus antiviral activity. FMDV antiviral cell-based qHTS. Potency, µM (series often up to 57.9 µM), inactives show at the top dose activity change, negative = inhibition, usual class: inhibitors. 410,000 tested, 1.2% active; calls by dose curve; tested in HEK293T cells; also: read-out not given here; potency is read from the fitted curve at half-maximal effect; % is scaled to controls: 0 for no effect and ±100 for the full control effect; nearly all actives have a fitted effect of over 45% in size
Starred values were filed as active, the others as inactive; ? = inconclusive; . = no result shown; [ ] = another dose, or the depositor's remark.

SMILES | MARV entry inh | HCV inhibitor | Shiga inhibitor | CHX counter | LASV entry inh | FMDV inh
COc1ccc(-c2cc3c(=O)n(CC(=O)NCCCN4CCN(Cc5ccccc5)CC4)ncn3n2)cc1 | . | ? | 31.2 | 28.2* | . | -29.3%
Cc1ccc2c(c1)c1nc3ccccc3nc1n2C | . | 11.2µM* | 21.8 | 19.0* | . | 36.2%
COc1ccccc1NC1=C(Cl)C(=O)N(C2CCCCC2)C1=O | ? | 13.1% | 15.9 | 1.4 | 0.8% | -14.8%
Cc1ccc(/C=N/NC(=O)c2ccoc2C)o1 | ? | 19.6% | 116.7* | 43.9* | 10.5% | 20.1%
Cc1cc(OCC(=O)NCc2ccccn2)c2c(C)c(C)c(=O)oc2c1 | -4.1%[46.1 µM] | ? | -5.3 | 1.4 | -2.2%[46.1 µM] | -12.9%
CC(C)(C)C(=O)NCCCc1nc2ccccc2n1CCCOc1ccc(Cl)cc1 | ? | ? | -9.0 | -3.6 | ? | 20µM*
CCc1cc(C(=O)Cc2ccccn2)c(O)cc1O | 11.5%[46.1 µM] | -9.1% | 40.6 | 6.8 | -15.4%[46.1 µM] | -24.2%
COc1ccc(OC(=O)C2CC(=O)N(c3ccc(C)cc3)C2)cc1 (stereo not drawn) | 29.5%[46.1 µM] | 13.8% | -20.1 | -2.7 | -2.1% | 17.0%
O=C(/C=C/c1c(F)cccc1Cl)NCc1ccco1 | 1.6% | -3.5% | 182.0* | 39.1* | 2.6% | 38.2%
C#CCSc1nnc(-c2cccc3ccccc23)o1 | ? | -16.0% | . | . | 3.8% | 47.0%
O=C(O)c1cccc(-c2nnn(Cc3ccccc3Cl)n2)c1 | 6.31µM* | 17.2% | 95.9* | 41.2* | 8.2µM* | -25.4%
O=C(O)c1ccc(N=Nc2c(O)[nH]c3ccccc23)cc1 | 1.78µM* | 0.3% | 56.1* | 38.7* | 5.01µM* | ?
COC(=O)c1ccc2nc(Nc3nc4c(F)cc(F)cc4s3)sc2c1 | 7.31µM* | 2.3% | -14.5 | 57.2* | 3.16µM* | 0.251µM*
S=C(NCCc1ccccc1)Nc1ccc(Cl)cc1 | 19.6% | ? | 54.1 | 52.7* | 3.6% | 35.3%
COC(=O)c1ccc(NC(=O)C(=O)c2cccn2C)cc1 | . | -7.0% | 54.1* | 28.6* | . | -15.1%
Cc1ccccc1C1=NCC(=O)N(CC(=O)NCc2ccco2)c2sc3c(c21)CCCC3 | ? | -1.8% | 32.8 | 15.0* | ? | .
Cc1cccc(OCCC(=O)Nc2ccc(F)c(F)c2)c1 | ? | 2.7% | 25.4 | 9.0 | 10.9% | 4.0%
O=C(CCC(=O)N1CCOc2ccccc21)NCCCN1CCN(Cc2ccccc2)CC1 | . | -8.6% | 23.3 | -1.3 | . | -19.7%
COc1ccc(Nc2nc(C)c(-c3ccccc3)s2)cc1 | ? | ? | 82.2* | 58.5* | -26.6% | 28.6%
Cc1cccc(C(=O)OCCN2CCOCC2)c1 | 4.9% | -12.7% | 41.1* | 25.8* | 7.7% | 0.0%
CC(=O)c1c(C)[nH]c(C(=O)COc2ccc(C#N)cc2)c1C | -6.9% | ? | -9.6 | -1.7 | -2.2% | -25.1%
COc1ccc(-n2cnc3cc(N)ccc32)cc1 | 6.2% | -5.9% | 12.0 | 12.5* | ? | .
CS(=O)(=O)n1nc(-c2ccc(Cl)cc2)nc1N | -10.8%[46.1 µM] | -4.2% | 20.4* | 20.2* | 16.1% | 19.3%
CC(=O)c1c(C)[nH]c(C(=O)Nc2ccc(Cl)cc2)c1C | ? | ? | 62.3* | 41.5* | ? | 83.3%
CCC(=NCc1cc(OC)cc(OC)c1)c1c(O)n(C2CCCCC2)c(=O)[nH]c1=O | . | ? | 22.0 | -2.1 | . | ?
SMILES | MARV entry inh | HCV inhibitor | Shiga inhibitor | CHX counter | LASV entry inh | FMDV inh
CC(C)c1ccc2[nH]c3c(c2c1)CCC/C3=N\NC(=O)c1ccncc1 | ? | 0.355µM* | -8.3 | -2.7 | ? | ?
O=C(CCCc1nc(-c2ccc(Cl)cc2)no1)NC1CCCC1 | ? | ? | -20.4 | 2.1 | ? | ?
C=Cc1ccc(Cn2c(C(=O)O)c(CNCc3cc(Br)ccc3OC)c3ccc(C)cc32)cc1 | . | . | . | . | 14.0%[46.1 µM] | -14.1%
O=C(CCCl)Nc1nc2c(s1)CCc1ccccc1-2 | ? | -28.6% | 25.0 | 9.3 | ? | -16.3%
CCn1c(SCC(=O)N2CCCC2)nnc1-c1ccc(S(=O)(=O)N2CCCCCC2)cc1 | ? | -4.6% | -7.3 | 1.7 | -15.8% | -25.2%
O=C(CNCc1ccccc1)Nc1ccc(Oc2ccccc2)cc1 | ? | -22.2% | 32.0 | 1.7 | -28.7% | 0.8%
Cc1ccc(CNC(=O)c2cc(C3CC3)nc3c2cnn3C(C)C)cc1 | . | ? | . | . | . | -14.7%
CC(C(=O)NCc1ccco1)n1cc(C(=O)c2ccco2)c2ccccc21 (stereo not drawn) | -2.6% | ? | -3.4 | 14.9* | -0.4% | 4.7%
CC(C)(C)C(=O)Nc1ccc(S(=O)(=O)N2CCC(c3nc4ccccc4[nH]3)CC2)cc1 | -21.2% | 3.2% | . | . | ? | -5.8%
COCCCOc1ccnc(CS(=O)c2nc3ccccc3[nH]2)c1C (stereo not drawn) | . | ? | 47.7* | 43.5* | . | 9.9%
O=C(NCCO)C(=O)Nc1cc2c3c(c1)CC(=O)N3CCC2 | . | 8.6% | 9.3 | 7.5 | . | -12.7%
C/C(=N\NC(=S)Nc1c(C)cccc1C)c1ccc(OC(F)F)cc1 | ? | ? | 1.7 | -0.9 | ? | -8.9%
O=C(CSc1nnc(COc2ccc(Cl)cc2)o1)N1CCCC1 | ? | -18.8% | -6.2 | -1.8 | ? | 3.6%
CN1CCC(Oc2ccc(Sc3ccccc3)cc2)CC1 | ? | ? | 63.3* | 67.5* | ? | 18.3%
CCOC(=O)c1c(C)nc(C)c(C(=O)OCC)c1-c1cccc([N+](=O)[O-])c1 | . | . | . | . | . | -24.1%
C/C(=N\Nc1nc2ccccc2c(=O)n1O)c1ccco1 | ? | -6.1% | 62.0* | 46.7* | -1.2%[46.1 µM] | 6.8%
CN1C(=O)C(O)(CC(=O)/C=C/c2ccco2)c2ccccc21 (stereo not drawn) | 17.7%[46.1 µM] | 5.3% | -2.6 | -9.3 | ? | -21.4%
CC(=O)c1ccc(NC(=O)c2cccc(N3C(=O)c4ccccc4C3=O)c2)cc1 | 21.3% | . | -10.5 | 3.6 | 7.3% | -8.0%
Cc1c(CN(C)Cc2cn(C)nc2-c2ccccc2F)[nH]c2ccccc12 | ? | -1.2% | -17.7 | -2.0 | -11.6% | -26.7%
CC(=O)c1c(C)[nH]c(C(=O)CSc2nnc(-c3cccs3)n2Cc2ccccc2)c1C | ? | 2.82µM* | -22.7 | -0.4 | ? | -27.7%
Cc1cc(=O)n2nc(N3CCC(C(=O)Nc4cccc(Cl)c4C)CC3)sc2n1 | . | 4.9% | -4.2 | 10.0 | . | -9.6%
C=CCn1c(SCC(=O)NC2CCS(=O)(=O)C2)nnc1-c1cc2c(s1)CCC(CC)C2 (stereo not drawn) | -27.0% | -7.2% | 62.5 | 25.0* | -11.4% | 6.7%
CCOc1ccccc1NC(=O)c1cc(SC)ccc1Cl | ? | 22.4µM* | -8.8 | -1.9 | -24.5% | -4.9%
COc1ccc(OC)c(NC(=O)c2cc(-c3cc(C)cc(C)c3O)n[nH]2)c1 | ? | 3.98µM* | 26.2 | -2.6 | -18.7% | 1.7%
CCOC(=O)N1CCN(S(=O)(=O)c2ccc(C(=O)Nc3nc4ccc(F)cc4s3)cc2)CC1 | -10.5% | -11.3% | -9.3 | 1.1 | -2.0% | ?

Screens deposited in PubChem by National Center for Advancing Translational Sciences (NCATS).
